Laboratory results from PubChem BioAssay AID1159580 (chemical genetic matrix, 2015).
About 2,000 (36%) of roughly 5,500 compounds were called active. About 18% were inconclusive and are not listed. Rule as the data show it: active = normalized growth mostly below about 0.91 (no sharp cut-off); inconclusive = no clear call, values can overlap the other calls; inactive = mostly above about 0.92. This is one part of the list.

Assay: chemical genetic growth profiling, strain panel (AID 1159580);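 also: tested at 20 µM; growth read once vehicle control cultures reached saturation at 30 °C; 1 = growth at the plate median or of vehicle wells; lower values mean less growth of the strain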
Conditions: S. cerevisiae deletion strains, growth OD

Measured: normalized growth

N#CCC(=O)Nc1ccccn1
inactive: locus YAL013W, strain DEP1, hits give low values 1.02 | locus YBR229C, strain ROT2, hits give low values 0.964 | locus YDL101C, strain DUN1, hits give low values 1.04 | locus YDR150W, strain NUM1, hits give low values 1.01 | locus YEL061C, strain CIN8, hits give low values 1.01 | locus YGR078C, strain PAC10, hits give low values 1.02 | locus YHR030C, strain SLT2, hits give low values 1.24 | locus YHR087W, strain rtc3, hits give low values 0.986 | locus YJR043C, strain POL32, hits give low values 1.01 | locus YJR075W, strain HOC1, hits give low values 1 | locus YKL190W, strain CNB1, hits give low values 1 | locus YLR039C, strain RIC1, hits give low values 1.01 | locus YLR058C, strain SHM2 (second series), hits give low values 0.995 | locus YLR085C, strain ARP6, hits give low values 1.06 | locus YLR262C, strain YPT6, hits give low values 0.989 | locus YML094W, strain GIM5, hits give low values 1.02 | locus YMR219W, strain ESC1, hits give low values 0.992 | locus YMR263W, strain SAP30, hits give low values 1.01 | locus YNL153C, strain GIM3, hits give low values 1.04 | locus YNL298W, strain CLA4 (second series), hits give low values 1.06 | locus YNL322C, strain KRE1, hits give low values 1.01 | locus YNR030W, strain Alg12, hits give low values 1.07 | locus YOL006C, strain TOP1, hits give low values 1.07 | locus YPL055C, strain LGE1, hits give low values 1.04 | locus YPL241C, strain CIN2, hits give low values 1.04 | locus YPR135W, strain CTF4, hits give low values 1.2
